# Source: PubChem BioAssay
# Sampled rows, rich in hits. Any-hit rate of the full collection: about 10%.
# HP1b chromo inh – HTS for Inhibitors of HP1-beta Chromodomain Interactions with Methylated Histone Tails; Chromobox protein homolog 1 (Homo sapiens), P83916; AlphaScreen HP1-beta / biotin-H3K9me3 peptide binding; Potency, µM (doses to about 114 µM), inactives show top-dose activity change, negative = inhibition, most hits filed as inhibitors; actives 0.56% (n = 390,000); note: nearly all actives have a fitted effect of over 70% in size
# Target sequence (P83916 whole entry, looked up): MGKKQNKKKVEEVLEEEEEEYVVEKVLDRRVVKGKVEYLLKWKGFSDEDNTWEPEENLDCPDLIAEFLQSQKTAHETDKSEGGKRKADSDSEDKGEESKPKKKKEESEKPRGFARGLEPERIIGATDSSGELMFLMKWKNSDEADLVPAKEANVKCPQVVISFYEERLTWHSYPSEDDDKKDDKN
#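 HP1-beta protein (50 nM final) preincubated 30 min at room temperature with biotinylated H3(1-18)K9me3 peptide (50 nM) in PBS pH 7.4, 0.01% Tween-20, then compound added for 30 min. AlphaScreen streptavidin donor/nickel chelate acceptor beads (10 ug/mL final), 30 min dark, luminescence read.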
# G9a block – qHTS Assay for Inhibitors of Histone Lysine Methyltransferase G9a; Histone-lysine N-methyltransferase EHMT2 (Homo sapiens), Q96KQ7; G9a H3K9 monomethylation, AlphaScreen, 2 h; Potency, µM (series often up to 102 µM), inactives show at the top dose activity, negative = inhibition, most hits filed as inhibitors; actives 8.8% (n = 350,000); AID 504332, 2011; note: % is set by controls: 0 for no effect and ±100 for the full control effect; nearly all actives have a fitted effect of over 75% in size
# Target sequence (Q96KQ7 913-1193 limits assumed): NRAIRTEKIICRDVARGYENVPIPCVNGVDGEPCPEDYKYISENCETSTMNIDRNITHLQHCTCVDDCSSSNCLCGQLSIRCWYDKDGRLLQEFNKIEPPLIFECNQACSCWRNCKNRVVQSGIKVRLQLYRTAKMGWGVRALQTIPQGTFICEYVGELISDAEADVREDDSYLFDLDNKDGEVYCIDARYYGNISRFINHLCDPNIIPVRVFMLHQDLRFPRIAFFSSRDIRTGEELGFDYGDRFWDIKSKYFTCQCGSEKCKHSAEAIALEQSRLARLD
#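 Methyltransferase reactions run at room temperature for 2 h (20 nM enzyme, 500 nM biotin-H3K9 peptide, 20 uM SAM) after a 15 min compound preincubation; product detected by AlphaScreen beads and anti-H3K9me1 antibody.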
# GLS inhibitor – qHTS for Inhibitors of Glutaminase (GLS); actives 0.21% (n = 410,000); AID 624170, 2012; Potency, µM (doses to about 45.5 µM), for inactives: at the highest dose activity change, negative = inhibition, most hits filed as inhibitors; GLS enzymatic activity, qHTS titration; note: % is set by controls: 0 for no effect and ±100 for the full control effect
#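 Glutamate formation by hKGA was monitored fluorometrically using coupled glutamate oxidase, HRP and Amplex Red. Substrate was added as 1 mM L-glutamine solution; incubation was 30 min at RT after an initial read.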
# BAZ2B block – qHTS Assay for Inhibitors of BAZ2B; Bromodomain adjacent to zinc finger domain protein 2B (Homo sapiens), Q9UIF8; AlphaScreen BAZ2B-H3K14Ac peptide displacement; Potency, µM (highest dose often 114 µM), inactives show top-dose activity change, negative = inhibition, actives largely listed as inhibitors; actives 4.4% (n = 360,000); note: % is set by controls: 0 for no effect and ±100 for the full control effect; nearly all actives have a fitted effect of over 60% in size
#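 AlphaScreen displacement: compounds (up to 110uM) incubated 30 min at room temperature with a preformed 50 nM BAZ2B/50 nM biotinylated H3K14Ac peptide complex in PBS pH 7.4 with Tween-20. Donor and acceptor beads at 10 ug/mL final added, 20 min light-protected before reading.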
# JMJD2A Tudor inh – qHTS Assay for Inhibitors of JMJD2A-Tudor Domain; Lysine-specific demethylase 4A (Homo sapiens), O75164; AlphaScreen JMJD2A-Tudor / H3K4me3 peptide binding; Potency, µM (titrated, usually from 114 µM), for the others: at the top dose activity change, negative = inhibition, hits mostly inhibitors; actives 4.4% (n = 390,000); AID 504339, 2011; note: % is set by controls: 0 for no effect and ±100 for the full control effect; nearly all actives have a fitted effect of over 50% in size
# * marks the source's active call; other numbers are inactive results; u = inconclusive; x = no result shown; ! = a repeat was not active; [ ] = another dose, or the depositor's remark. Calls come from the whole dose curve; as a rule, active = well fitted curve in the direction sought with a large enough effect; inconclusive = small, poorly fitted or top-dose-only effect, or another doubt; inactive = no such curve, though single readings can be large; an effect the other way counts as inactive or inconclusive. Potency is the fitted concentration of half-maximal effect.
SMILES,HP1b chromo inh,G9a block,GLS inhibitor,BAZ2B block,JMJD2A Tudor inh
CCOc1ccc2nc(NC(=O)Nc3ccccc3)sc2c1,36%,-20%[59 µM],-3%,1%,-22%
CN1C(CC(=O)Nc2ccc(Cl)cc2Cl)c2ccccc2CC1(C)C (stereo unspecified),28%,u,1%,-15%,-1%
COc1cc(OC)c(N(C)S(=O)(=O)c2cccc(C(=O)OCC(=O)N3CCOCC3)c2)cc1Cl,31%,x,0%,x,-3%
COc1ccc(C2NC(=O)NC3=C2C(=O)CCC3)cc1 (stereo unspecified),12%,-12%,-2%,-4%,-11%
Cc1nc(SCC(=O)Nc2ccc3[nH]c(=O)[nH]c3c2)nc(C)c1C,32%,x,-3%,x,u
O=C1c2oc3ccc(Cl)cc3c(=O)c2C(c2ccccn2)N1CCCN1CCOCC1 (stereo unspecified),25%,20µM*,1%,u,-35%
CCCCn1c(N)c(N(CCOC)C(=O)c2cc(-c3ccco3)nc3ccccc23)c(=O)[nH]c1=O,-38%,40µM*,u,50µM*,40µM*
CCCN(CC(=O)Nc1ccccc1OC)C(=O)c1cc(-c2ccccc2)nn1-c1ccccc1,25%,9%[2.33 µM],-19%,-4%,-8%
CCN1C(=O)/C(=C2\SC(=S)N(c3c(C)n(C)n(-c4ccccc4)c3=O)C2=O)c2ccccc21,16%,u,-5%,-1%,-4%
c1ccc(C[n+]2c(-c3ccccc3)csc2Nc2ccccc2)cc1,25µM*,11µM*,-3%,7.9µM*,u
NC(=O)CSc1nnc(Cc2csc(Nc3ccccc3)n2)n1Cc1ccccc1,19%,35µM*,70%,4%,u
COC(=O)c1c(NC(=O)c2ccc(Br)o2)sc(C)c1C,-6%,50µM*,3%,11%,2%
CC(C)CCOc1ccc(C(=O)NCC(c2ccco2)N(C)C)cc1 (stereo unspecified),-8%,50µM*,14%,-4%,-28%
CC(CCc1ccc(O)cc1)NCCc1ccc(O)c(O)c1 (stereo unspecified),-3%,-101%[59 µM],45%,x,-22%
CC(C)CN(C(=O)CSc1nnc2ccccn12)C1CCS(=O)(=O)C1 (stereo unspecified),21%,11%[2.33 µM],8%,-5%,-22%
Cc1ccc(NC(=O)CCC(=O)N/N=C/c2coc3ccccc3c2=O)cc1,48%,26%[12.7 µM],8%,-14%,-9%
Cc1ccc(NCc2ccc(C)s2)cc1,x,x,x,28%,x
CCOC(=O)N1CCN(C(=O)c2ccc(C)c(S(=O)(=O)N3CCCCC3)c2)CC1,4%,x,7%,-4%,-8%
O=C(O)c1ccccc1-c1nc2ccccc2[nH]1,13%,45µM*,0%,-28%,u
O=C1NCCN(Cc2ccoc2)C1CC(=O)N(Cc1ccccc1)CC1CCC1 (stereo unspecified),22%[57 µM],-40%,0%,-10%,-11%
CN1CCc2c(sc3nc(NN)n(-c4ccc(Cl)cc4)c(=O)c23)C1,3%,45µM*,-4%,u,u
CC(=O)Nc1cccc(NC(=O)Nc2ccc(C(C)=O)cc2)c1,38%,9%[12.7 µM],6%,8%,-4%
COC(=O)c1cc2sc(Cl)cc2n1CC(=O)Nc1cc(C)cc(C)c1,5%,-10%[59 µM],8%,2%,-19%
CCOc1cc(NCc2ccccc2)c2ncn(C(C)C)c2c1,u,x,35%,x,50µM*
Cn1c(C23CC4CC(CC(C4)C2)C3)n[nH]c1=S,0%,22µM*,10%,6%,5.6µM*
SMILES,HP1b chromo inh,G9a block,GLS inhibitor,BAZ2B block,JMJD2A Tudor inh
CN(c1ccccc1)S(=O)(=O)c1ccc(Cl)c(C(=O)Nc2ccc(N3CCOCC3)cc2)c1,-4%,50µM*,15%,u,u
O=C(O)C1C2C=CC(O2)C1C(=O)Nc1ccc(S(=O)(=O)N2CCc3ccccc32)cc1 (stereo unspecified),3%,11µM*,1%,-6%,-35%
CC1CC(C(F)F)n2nc(C(=O)O)cc2N1 (stereo unspecified),-3%,1%,2%,-11%,20µM*
Cc1c(NC(=O)NC(=O)c2ccc(F)cc2)c(=O)n(-c2ccccc2)n1C,14%,6%[59 µM],22%,11%,-11%
CCN(Cc1nc2ccccc2c(=O)[nH]1)C(=O)CN1C(=O)NC2(CCCCC2C)C1=O (stereo unspecified),50%,20%[59 µM],-4%,-3%,5%
O=C(CSc1cnc2ccccc2n1)c1ccc(F)cc1,42%,7.1µM*,9%,9%,3%
COc1ccc(/C=N/Nc2ncnc3c2[nH]c2ccccc23)c(OC)c1OC,16%,17%[59 µM],1%,5%,-31%
CCn1c(O)c(N=NC(=O)CNC(=O)/C=C/c2ccccc2)c2ccccc21,34%,38%,7%,-39%,-22%
Cc1occc1C(=O)NNC(=S)NCc1ccc(Cl)cc1,42%,u,13%,1%,-14%
c1ccc2[nH]c(SCc3cn4ccccc4n3)nc2c1,24%,45µM*,7%,-12%,-22%
Cc1sc2nc(C3CC3)nc(N3CCN(C(=O)c4ccccc4F)CC3)c2c1C,5%,45µM*,0%,-38%,-31%
O=C(O)c1ccc(-n2cc(-c3cc4ccccc4oc3=O)[nH]c2=S)cc1,-15%,73%,85%,3%,1.3µM*
Cc1cccc(C)c1OCC(=O)Nc1ncn[nH]1,29%,14µM*!,-1%,50µM*,u
C/C(=C\C(=O)c1ccccc1)Nc1ccc(N2CCOCC2)cc1,23%,79µM*,14%,-1%,-27%
CC(=O)Nc1ccc(S(=O)(=O)Nc2cccc(-n3cnnn3)c2)cc1,30%,-7%,0%,-13%,-12%
O=C(c1cn(Cc2ccccc2)nc1-c1ccccc1)N1CCN(c2ccccn2)CC1,14%,-2%[2.33 µM],3%,-1%,-29%
Cc1cc(Br)ccc1NC(=O)C1C2CCC(O2)C1C(=O)O (stereo unspecified),64%,32µM*,-2%,-1%,-5%
O=C(Nc1nnc(SCc2ccccn2)s1)C1CC(=O)N(c2ccc(F)cc2)C1 (stereo unspecified),11%,28µM*,-1%,-24%,-28%
COc1cc(OC)cc(-c2cc3nc(C)c(CCC(=O)NCc4ccc(Cl)cc4)c(C)n3n2)c1,37%,5%[59 µM],2%,u,-12%
